The campaign covered roughly 5,500 compounds. About 2,000 (36%) were called active. Not shown: some 18% with an inconclusive outcome. Rule as the data show it: active = normalized growth mostly below about 0.91 (no sharp cut-off); inconclusive = no clear call, values can overlap the other calls; inactive = mostly above about 0.92. The list shows a part of the results.
Assay: chemical genetic growth profiling, strain panel (AID 1159580);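 also: tested at 20 µM; growth read once vehicle control cultures reached saturation at 30 °C; 1 = growth at the plate median or of vehicle wells; lower values mean less growth of the strain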
Details: S. cerevisiae deletion strains, growth OD
[1] = locus YAL013W, strain DEP1, hits give low values
[2] = locus YAL040C, strain CLN3, hits give low values
[3] = locus YCL061C, strain MRC1 (second series), hits give low values
[4] = locus YDR150W, strain NUM1, hits give low values
[5] = locus YDR363W, strain ESC2, hits give low values
[6] = locus YER002W, strain NOP16, hits give low values
[7] = locus YGR078C, strain PAC10, hits give low values
[8] = locus YMR307W, strain GAS1, hits give low values
[9] = locus YNL175C, strain NOP13, hits give low values
[10] = locus YNL197C, strain WHI3, hits give low values
[11] = locus YNL224C, strain SQS1, hits give low values
[12] = locus YNL322C, strain KRE1, hits give low values
[13] = locus YOR083W, strain WHI5 (second series), hits give low values
[14] = locus YPL055C, strain LGE1, hits give low values
[15] = locus YPL241C, strain CIN2, hits give low values
[16] = locus YJR075W, strain HOC1, hits give low values
[17] = locus YMR263W, strain SAP30, hits give low values

Measured: normalized growth

OC[C@H]1O[C@@H](n2cnc3c(N[C@H]4CC5CCC4C5)ncnc32)[C@H](O)[C@@H]1O (stereo partly drawn)
inactive: [1] 1 | [2] 1.02 | [3] 1.01 | [4] 1.01 | [5] 1 | [6] 1.02 | [7] 1.03 | locus YGR229C, strain SMI1, hits give low values 0.938 | [8] 0.999 | locus YNL128W, strain TEP1, hits give low values 0.992 | [9] 1.01 | [10] 0.994 | [11] 0.974 | [12] 1.01 | [13] 1.04 | [14] 1.03 | [15] 1.01

CCCn1c(=O)c2[nH]c(C3CCCC3)nc2n(CCCOC(=O)c2ccc(S(=O)(=O)F)cc2)c1=O
inactive: [1] 0.992 | [2] 0.987 | [3] 1.01 | [5] 0.998 | [6] 1 | [7] 1.02 | [16] 0.994 | [17] 0.999 | [9] 1.01 | [10] 1 | [11] 1.01 | [13] 0.995 | [14] 1.01

CCOC(=O)C1C(c2cccnc2)C(C(=O)OCC)C(O)(C(F)(F)F)NC1(O)C(F)(F)F (stereo not drawn)
inactive: [1] 1 | locus YBR229C, strain ROT2, hits give low values 1 | locus YCL061C, strain MRC1, hits give low values 1.02 | locus YDL101C, strain DUN1, hits give low values 1 | [4] 0.985 | locus YEL061C, strain CIN8, hits give low values 0.985 | [7] 1.01 | locus YHR030C, strain SLT2, hits give low values 1.01 | locus YHR087W, strain rtc3, hits give low values 1.01 | locus YJR043C, strain POL32, hits give low values 0.996 | [16] 1.03 | locus YKL190W, strain CNB1, hits give low values 1.01 | locus YLR039C, strain RIC1, hits give low values 1.05 | locus YLR058C, strain SHM2 (second series), hits give low values 1.01 | locus YLR085C, strain ARP6, hits give low values 1.01 | locus YLR262C, strain YPT6, hits give low values 1.02 | locus YML094W, strain GIM5, hits give low values 0.965 | locus YMR219W, strain ESC1, hits give low values 1.01 | [17] 1.04 | [8] 0.995 | locus YNL153C, strain GIM3, hits give low values 1.01 | locus YNL298W, strain CLA4 (second series), hits give low values 1 | [12] 0.994 | locus YNR030W, strain Alg12, hits give low values 1 | locus YOL006C, strain TOP1, hits give low values 0.963 | [14] 1 | [15] 1.02 | locus YPR135W, strain CTF4, hits give low values 0.982

From PubChem BioAssay AID1159580 (chemical genetic matrix, 2015)
